Source: PubChem BioAssay AID623911 (Vanderbilt High Throughput Screening Facility, 2012)
Screen size: about 2,100 compounds; about 770 (37%) were called active.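 Rule for the calls: active = by-eye trace score of 1 for enhancers or -1 for inhibitors, so actives lie on both sides (some results past the limit were not filed as active); inactive = score 0, or 3 fluorescent, or 4 baseline rise.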 This is one part of the list.

Each compound was assayed against G protein-activated inward rectifier potassium channel 2 (Homo sapiens) + G protein-activated inward rectifier potassium channel 1 (Homo sapiens) (UniProt P48051+P48549) (assay: GIRK1/2 thallium flux modulators, retest, confirmation, cell-based, HEK293 rmGlu8/hGIRK1/2, FluoZin-2 (AID 623911)). Settings: HEK293 rmGlu8/hGIRK1/2, thallium flux FluoZin-2; actives lie on both sides; glutamate co-added at its EC20 level.
G protein-activated inward rectifier potassium channel 2 (Homo sapiens) + G protein-activated inward rectifier potassium channel 1 (Homo sapiens), sequence (P48051 whole entry, looked up): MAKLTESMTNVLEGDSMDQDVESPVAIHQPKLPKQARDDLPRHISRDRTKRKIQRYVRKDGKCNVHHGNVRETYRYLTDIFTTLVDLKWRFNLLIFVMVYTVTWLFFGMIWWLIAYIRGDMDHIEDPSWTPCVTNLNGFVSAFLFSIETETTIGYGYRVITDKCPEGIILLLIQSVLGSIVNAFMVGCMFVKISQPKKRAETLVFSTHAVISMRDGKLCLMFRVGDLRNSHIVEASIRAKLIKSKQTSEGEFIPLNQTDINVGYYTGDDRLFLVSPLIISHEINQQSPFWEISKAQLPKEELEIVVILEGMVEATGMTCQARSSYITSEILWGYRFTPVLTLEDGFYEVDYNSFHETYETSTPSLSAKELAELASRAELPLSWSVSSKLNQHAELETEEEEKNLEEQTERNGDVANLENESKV
G protein-activated inward rectifier potassium channel 2 (Homo sapiens) + G protein-activated inward rectifier potassium channel 1 (Homo sapiens), sequence (P48549 whole entry, looked up): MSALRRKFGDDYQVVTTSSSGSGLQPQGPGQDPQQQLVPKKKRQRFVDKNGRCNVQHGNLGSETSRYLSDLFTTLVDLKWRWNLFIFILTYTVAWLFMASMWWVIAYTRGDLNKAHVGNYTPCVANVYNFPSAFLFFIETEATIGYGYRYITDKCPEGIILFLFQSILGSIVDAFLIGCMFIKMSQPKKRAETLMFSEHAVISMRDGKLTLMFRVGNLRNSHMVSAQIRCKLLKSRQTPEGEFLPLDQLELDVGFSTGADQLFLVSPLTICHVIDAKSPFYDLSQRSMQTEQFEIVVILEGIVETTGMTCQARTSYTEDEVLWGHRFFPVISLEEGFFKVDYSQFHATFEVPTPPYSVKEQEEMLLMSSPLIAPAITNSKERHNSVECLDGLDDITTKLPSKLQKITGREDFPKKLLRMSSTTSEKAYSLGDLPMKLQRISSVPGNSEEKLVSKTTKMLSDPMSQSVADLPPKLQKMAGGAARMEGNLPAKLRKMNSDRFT

Manual score, inactive:
CC1CCc2c(sc(NS(=O)(=O)c3ccccc3)c2C(=O)OC(C)C)C1 (centres undefined) 0, CCCCn1c(=O)[nH]c2nc3cc(N)ccc3nc2c1=O 3, O=c1c(-c2ccc(Cl)cc2)[n+]([O-])c2ccccc2n1O 2, O=C(O)CCCCCNc1nc2ncn(Cc3ccccc3)c2c(=O)[nH]1 0, CCN(CC)CCN1C(=O)c2oc3ccccc3c(=O)c2C1c1ccc(C)cc1 (centres undefined) 0, Fc1ccc(NC(=S)N/N=C/c2cccc(Br)c2)c(F)c1 0, CCN1CCN(c2ccc(NC(=O)CCc3c(C)nc4c(-c5ccccc5)c(C)nn4c3C)cc2)CC1 0, Cc1ccc(-c2cc(-c3n[nH]c(=S)o3)c3ccccc3n2)cc1 0, Cc1cc(NC(=O)c2ccco2)ccc1NC(=O)Cc1cccs1 0, Cc1ccc(-c2[nH]n3c(=O)c4c(nc3c2C)CCCC4)cc1 0, NS(=O)(=O)c1ccc(NC(=O)C2COc3ccccc3O2)cc1 (centres undefined) 0, S=C(NN=C(C1CC1)C1CC1)Nc1ccccc1 0, S=C(NCCc1ccccc1)Nc1ccc(Cl)cc1Cl -0.5, Cc1ccc(-c2nnc(SCC(=O)Nc3cccc(C(=O)N4CCOCC4)c3)n2C)cc1 -0.5, CCC1=NN(C(=O)c2cccc(Br)c2)C(O)(c2ccc(Br)cc2)C1 (centres undefined) 0, CCCCCCn1cnc2c(c1=O)c1nc3ccccc3nc1n2/N=C/c1ccco1 0, COCCn1nnnc1C(c1ccccc1)N1CCN(c2ccccc2)CC1 (centres undefined) 0, CCCCNC(=S)N/N=C1\C(=O)c2cccc3cccc1c23 0, Cc1ccccc1C(=O)NC(=S)Nc1ccc(Oc2ccc(Cl)cc2)cc1 0, COc1ccc(C(=O)Nc2ccccc2)cc1S(=O)(=O)Nc1cc(C)on1 0, O=C(Nn1cnnc1)c1cc2cc(Br)ccc2oc1=O 0, CCCC(=O)Nc1ccc(NC(=O)C2CC2)cn1 0, COC(=O)c1ccc(NC(=O)CSc2nnc(COc3ccccc3)n2C)cc1 3, CCCCOC(=O)Nc1ccc(C(=O)OCCC)cc1 0, Cc1cccc(NC(=O)NC(=S)NC(=O)c2ccccc2)c1 0, CCOC(=O)C(C)Oc1ccc2c(CC)cc(=O)oc2c1C (centres undefined) 0, COC(=O)c1ccc(C)c(NC(=O)CN2C(=O)c3ccccc3S2(=O)=O)c1 0, CCOc1ccccc1N1CCN(C(=O)c2cc3c(s2)CCC3)CC1 -0.5, COc1ccc(C(=O)N/N=C/c2ccc3cccc(OCc4ccccc4)c3n2)cc1 0, O=C(NC(Nc1nc2ccc([N+](=O)[O-])cc2s1)(C(F)(F)F)C(F)(F)F)c1ccccc1Cl 0, CNC(=S)SCCOc1ccc(C)cc1 3, O=C(NC(=S)NCCc1ccccc1)c1ccccc1 0, N#Cc1ccsc1NC(=O)CN1CCN(c2ccc(O)cc2)CC1 0, O=C(NCCCn1ccnc1)Nc1ccc(Cl)c(Cl)c1 0, COC(=O)C(CC(C)C)NC(=O)c1ccc([N+](=O)[O-])c(C)c1 (centres undefined) 0, N#CC1=C(N)Oc2n[nH]c(-c3cccs3)c2C1c1ccoc1 (centres undefined) 0, CCCCn1c(-c2csc3c2CCC(C)C3)n[nH]c1=S (centres undefined) 0, NS(=O)(=O)c1ccc(CCNC2CC(=O)N(Cc3ccccc3)C2=O)cc1 (centres undefined) 0, CC(C)c1cc(C(F)(F)F)n2nc(C(=O)Nc3ccc4c(c3)OCO4)cc2n1 0, NC(=O)CSc1ncnc2c1cnn2Cc1ccccc1 0, O=c1sc(N2CCN(c3ccccc3F)CC2)nc2ccsc12 0, CCN(CC(=O)c1c(N)n(C)c(=O)n(C)c1=O)c1cccc2ccccc12 0, CN(C)CCCN1C(=O)c2oc3ccccc3c(=O)c2C1c1cccs1 (centres undefined) 0, Clc1ccccc1-c1nnc2sc(-c3ccc4c(c3)OCO4)nn12 0, COc1cc(NC(=O)CCn2c(=O)[nH]c3ccsc3c2=O)cc(OC)c1 0, Cc1ccccc1NC(=S)NC(=O)c1cc(-c2ccccc2)nc2ccccc12 0, O=S(=O)(c1ccc(-c2nnc(SCc3nnc(-c4ccccc4)o3)o2)cc1)N1CCCC1 0, COc1ccccc1NC(=S)NCCc1ccc(Cl)cc1 0, CN(C)c1ccc(/C=N\NC(=S)SCN2C(=O)C3CCC(C)(C2=O)C3(C)C)cc1 (centres undefined) 0, CCCn1nnc(NC(=O)COc2ccc(C3CCCCC3)cc2)n1 0, Cn1c(=O)c2c(nc3sccn32)n(C)c1=O 0, O=C(O)CN=C(NS(=O)(=O)c1ccccc1)c1ccccc1 0, S=C(NN=C1C2CC3CC(C2)CC1C3)Nc1ccccc1 0, CCOc1ccc(-c2nc(-c3ccncc3)no2)cc1OCC 0.5, Clc1ccc2[nH]c3c(NCC4CCCO4)ncnc3c2c1 (centres undefined) 0, Cc1cc(C)c2nc(SC(C)C(=O)NCC(=O)Nc3ccc(F)c(F)c3F)cc(C)c2c1 (centres undefined) 0, O=C(CSc1nnnn1-c1cccc2c1CCCC2)NC1CCCC1 -0.5, CCOC(=O)c1ccccc1Nc1cn(C(C)=O)c2ccccc12 -0.5, O=C(COc1ccc(Cl)cc1Cl)NC(=S)N1CCCc2ccccc21 0, CC(c1ccccc1)n1c(SCC(=O)N2CC(=O)Nc3ccccc32)nc2ccccc2c1=O (centres undefined) 0, O=C(N1CCCCC1)N1CCN(C(=O)N(c2ccccc2)c2ccccc2)CC1 0, Cc1cc(=O)n2[nH]c(C)c(-c3ccccc3)c2n1 0.5, COc1ccc(NC(=S)Nc2ccc(OCc3ccccc3)cc2)cc1OC 0, O=c1[nH]c(NCCO)nc2c1C1(CCCCC1)Cc1ccccc1-2 0, COc1ccc2[nH]c(C)c(C(=O)CN3CC(C)OC(C)C3)c2c1 (centres undefined) 0, COc1cccc(NC(=S)N/N=C2/CCCCc3ccccc32)c1 0.5

Manual score, active:
CCCCCn1c(NCc2ccco2)nc2ccccc21 -1, Cn1c(CNc2nc3ccccc3n2CCN2CCCCC2)nc2ccccc21 -1, CCOC(=O)c1c(C)oc2ccc(O)c(CN3CCCCC3)c12 -1, COC(=O)c1sc(NC(=S)NC(=O)c2ccccc2Cl)nc1C 1, Cc1ccc(N(C(=O)CCC(=O)Nc2cc(C)on2)C(C(=O)NC2CCCC2)c2cccs2)cc1 (centres undefined) -1, S=C1CCSc2ccc(Cl)cc2N1 1, Cc1cccc(/C=C/C(=O)c2cc(Br)ccc(=O)c2O)c1 1, CCOC(=O)Cc1csc(NC(=S)NC(=O)c2ccccc2)n1 1, CC(=O)C1=C(C)NC(SCc2ccc(C#N)cc2)=C(C#N)C1c1ccco1 (centres undefined) -1, CSc1cccc(NC(=O)CN(c2ccccc2)S(=O)(=O)N(C)C)c1 1, CC(C)(C)C(=O)NC(=S)NNC(=O)c1sc2ccccc2c1Cl 1, Cc1ccc(/C=C/C(=O)c2ccccc(=O)c2O)cc1C 1, O=C(NC(=S)N1CCc2ccccc21)c1ccccc1Br 1, Cc1oc(-c2ccccc2F)nc1CS(=O)(=O)CC(=O)NCCN(C)C1CCCCC1 -1, CC(=O)c1c(N2CCCC2)[nH]c(-c2ccccc2)nc1=S 1, Cc1ccccc1-c1nc(CS(=O)(=O)CC(=O)NCCCN2CCCC2)c(C)o1 -1, Fc1ccc(NC(=S)NCc2ccccc2Cl)cc1 1, O=C(/C=C/c1ccccc1)c1cc(Br)ccc(=O)c1O 1, COc1ccc(NC(=S)NC(NC(=O)/C=C/c2ccccc2)C(Cl)(Cl)Cl)cc1 (centres undefined) 1, Cc1ccccc1C(=O)NNC(=O)C(=O)Nc1cccc(Cl)c1C 1, Cc1ccc(C)c(NC(=S)NNC(=O)c2csc3c2CCCC3)c1 1, O=C(COc1ccccc1)NNC(=S)NC(=O)c1ccc(Cl)cc1Cl 1, COc1ccc2c(c1)C(C)=CC(C)(C)N2C(=O)CNCc1ccc2c(c1)OCO2 -1, N=c1c2c(-c3ccccc3)c(-c3ccccc3)n(Cc3ccccc3)c2ncn1CCCO -1, CC(C)Cn1cnc2c(c(-c3ccccc3)c(-c3ccccc3)n2Cc2ccco2)c1=N -1, Cc1cc(NC(=O)COc2ccc(Cl)cc2Cl)n(-c2ccccc2)n1 1, S=c1[nH]nc(-c2ccco2)n1/N=C/c1ccc(Cl)cc1Cl 1, CCN(CC)S(=O)(=O)c1cc(NC(=O)Cn2cnc3ccccc3c2=O)ccc1C 1, CC1CCCN(S(=O)(=O)c2ccc(C(=O)Nc3nnc(-c4ccccc4Cl)o3)cc2)C1 (centres undefined) 1, CCN(c1ccccc1)S(=O)(=O)c1ccc(NC(=S)NC(=O)c2ccc(Br)o2)cc1 1, O=C(Nc1nnc(-c2ccc3c(c2)CCCC3)o1)c1ccccc1 1, CC(=O)c1c(C(C)=O)c(C)n(-c2nc(-c3cccs3)c(C)s2)c1C -1, C=CCN(CC=C)C(=S)NC(=O)/C=C/c1ccc(C)cc1 1, CCOC(=S)NC(=O)c1sc2ccccc2c1Cl 1, CCCn1nnnc1NC(=O)c1ccc2ccccc2c1 1, Cc1cccc(C)c1NC(=S)NC(=O)c1ccccc1F 1, CCOC(=O)c1c(NC(=O)CSc2nnc(Cc3csc(N)n3)n2C)sc(C)c1C -1, O=C(NC(=S)N1CCN(c2ccc(Cl)cc2[N+](=O)[O-])CC1)c1cccs1 1, Cc1cc(Cl)ccc1OCC(=O)Nc1ccccc1N1CCOCC1 -1, CCCN(CCC)C(=S)NC(=O)c1ccc(Cl)cc1Cl 1, Cc1ccccc1OCC(=O)Nc1ccccc1N1CCOCC1 -1, COc1cccc(C(=O)Nc2nc(-c3ccccc3)c(-c3ccccc3)o2)c1 1, COc1ccc(C(CCNCc2ccccc2F)c2ccc(F)cc2)cc1 (centres undefined) -1
